Screening results as filed in PubChem BioAssay.
Cruzain inh Det – qHTS Assay for Promiscuous and Specific Inhibitors of Cruzain (with detergent); Cruzipain (Trypanosoma cruzi), P25779; purified cruzain, Z-FR-AMC fluorescence, 0.01% Triton; Potency, µM, without a hit: max response, negative = inhibition, most hits filed as inhibitors; 0.43% of 200,000 active;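 also: plate controls were neutral wells for no effect and buffer without enzyme for full effect; nearly all actives have a fitted effect of over 40% in size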
Target sequence (P25779 123-467 limits assumed): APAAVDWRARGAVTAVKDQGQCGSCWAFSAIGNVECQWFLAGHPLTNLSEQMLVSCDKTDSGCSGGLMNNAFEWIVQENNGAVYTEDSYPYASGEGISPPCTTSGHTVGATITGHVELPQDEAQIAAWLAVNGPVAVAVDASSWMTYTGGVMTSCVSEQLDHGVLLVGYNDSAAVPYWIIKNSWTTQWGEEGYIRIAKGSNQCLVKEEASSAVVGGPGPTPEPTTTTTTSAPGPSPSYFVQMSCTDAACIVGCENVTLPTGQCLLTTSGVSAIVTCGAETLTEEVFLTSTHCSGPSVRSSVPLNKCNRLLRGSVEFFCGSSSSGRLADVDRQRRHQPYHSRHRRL
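Sodium acetate buffer (100 mM, pH 5.5) containing 5 mM DTT and 0.01% Triton X-100 hosted 1.5 nM cruzain and test compound for 15 min at room temperature. Cleavage of 2 uM Z-FR-AMC was then tracked by fluorescence.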
Cruzain noTriton – qHTS Assay for Promiscuous and Specific Inhibitors of Cruzain (without detergent) | AID 1476, 2009 | purified cruzain, Z-FR-AMC fluorescence, no detergent | 2.3% of 200,000 active | Potency, µM, without a hit: max response, negative = inhibition, hits mostly inhibitors;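 also: plate controls were enzyme without inhibitor for no effect and buffer without enzyme for full effect; nearly all actives have a fitted effect of over 40% in size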
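Detergent-free condition (0.00005% Triton X-100) in acetate buffer pH 5.5 with DTT. 1.5 nM enzyme and compound were pre-mixed 15 min, then 2 uM Z-FR-AMC substrate added; reaction progress from fluorescence change between first and third reads (60 s).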
An asterisk follows results filed as active. Rows were chosen to be rich in hits. Some 2.5% of all compounds tested hit in one or more screens of this group. Calls follow the shape of the dose curve; as a rule, active = well fitted curve in the direction sought with a large enough effect; inconclusive = small, poorly fitted or top-dose-only effect, or another doubt; inactive = no such curve, though single readings can be large; an effect the other way counts as inactive or inconclusive. Potency is read from the fitted curve at half-maximal effect.

`COC(=O)c1c(-c2ccc(C)cc2)csc1NC(=S)NC(=O)c1ccc(F)cc1` gave Cruzain inh Det -2.1% and Cruzain noTriton 12.6µM*.
COc1cc(C(=O)Nc2nc3c(s2)Cc2c(Br)ccc(OC)c2-3)cc(OC)c1OC was read as Cruzain inh Det -2.9% and Cruzain noTriton 12.7%.
`Cc1ccc(C)c(CN2C(=O)C3(c4ccccc42)N(c2ccc(Cl)cc2)C(=O)CS3(=O)=O)c1` (stereo not given) gave Cruzain inh Det -3.3% and Cruzain noTriton 3.16µM*.
CN(C)CCCNc1oc(/C=C/c2ccc(F)cc2)nc1C#N was read as Cruzain inh Det inconclusive and Cruzain noTriton 25.1µM*.
Screening Clc1cccc(CSc2nncn3c2cc2sccc23)c1 returned Cruzain inh Det -8.2% and Cruzain noTriton 14.4%.
For CCOc1ccccc1NC(=O)c1c(NCc2ccc(C)o2)sc2c1CCCCC2 the results were Cruzain inh Det -6.9% and Cruzain noTriton -11.6%.
Screening O=C(NC1CC(=O)N(c2cccc(F)c2)C1)c1ccc2c(c1)OCO2 (stereo not given) returned Cruzain inh Det -0.6% and Cruzain noTriton -15.8%.
For O=C(Nc1ncc(S(=O)(=O)c2ccc([N+](=O)[O-])cc2)s1)c1cccc2ccccc12 the results were Cruzain inh Det -4.1% and Cruzain noTriton 12.6µM*.
For O=[N+]([O-])O[C@H]1CO[C@H]2[C@@H]1OC[C@H]2O the results were Cruzain inh Det -1.9% and Cruzain noTriton -6.8%.
Screening CCCn1c(C)nc2c(NCc3ccccc3)nc(C)nc21 returned Cruzain inh Det -1.8% and Cruzain noTriton 0.5%.
Screening O=C1S/C(=C\c2ccccc2)C(=O)N1CC(O)Cn1c2ccccc2c2ccccc21 (stereo not given) returned Cruzain inh Det -3.8% and Cruzain noTriton 31.6µM*.
Screening COc1ccc(Nc2cc(C(=O)NCc3ccco3)c3ccccc3n2)cc1 returned Cruzain inh Det -6.7% and Cruzain noTriton 12.6µM*.
CCOc1ccccc1NC(=O)c1c(NC(=O)CNCc2ccco2)sc2c1CCC2 was read as Cruzain inh Det -0.7% and Cruzain noTriton 10µM*.
Screening CCc1ccc2nc(N3CCN(C(=O)c4ccco4)CC3)sc2c1 returned Cruzain inh Det -5.0% and Cruzain noTriton 10.7%.
O=C(NN1C(=O)c2cc(Br)ccc2NC1c1ccccc1Cl)c1ccncc1 (stereo not given) was read as Cruzain inh Det 1.4% and Cruzain noTriton -7.7%.
`O=c1c(-c2ccc(F)cc2)nc2cnc(N3CCOCC3)nc2n1C1CC1` gave Cruzain inh Det 0.1% and Cruzain noTriton 1.2%.
Screening O=C(CSc1nc2ccccc2o1)Nc1nc(-c2ccccc2)cs1 returned Cruzain inh Det -3.7% and Cruzain noTriton inconclusive.
Screening CCCCCC(=O)NCC(C)NC(=O)CCCCC (stereo not given) returned Cruzain inh Det -0.9% and Cruzain noTriton 13.0%.
O=[N+]([O-])c1ccc(O)c(N=Cc2sc3ccccc3c2O)c1 was read as Cruzain inh Det -9.4% and Cruzain noTriton 12.6µM*.
`C=C(C)CN(CC)c1nc(N)c2c(N)nc3c(c2c1C#N)CC(=O)N3C12CC3CC(CC(C3)C1)C2` gave Cruzain inh Det -3.3% and Cruzain noTriton 3.98µM*.
O=C(CSc1nc2ccccc2c(=O)n1-c1ccccc1)NCc1ccc2c(c1)OCO2 was read as Cruzain inh Det 0.7% and Cruzain noTriton -0.6%.
`CCS(=O)(=O)Nc1ccc(-c2cn3c(C)csc3n2)cc1` gave Cruzain inh Det -2.0% and Cruzain noTriton -18.7%.
`Clc1ccc(CCNc2nc3ccccc3n3nnnc23)cc1` gave Cruzain inh Det 3.5% and Cruzain noTriton 25.1µM*.
Screening O=C(CSc1nnc(-c2c[nH]c3ccccc23)o1)N1CCCCC1 returned Cruzain inh Det -2.2% and Cruzain noTriton 0.4%.
Cc1ccc(C)c(N2CCN(C(=O)c3ccc4c(c3)N(Cc3ccc(F)cc3)C(=O)c3ccccc3S4=O)CC2)c1 (stereo not given) was read as Cruzain inh Det -0.8% and Cruzain noTriton -18.1%.
For CCn1c2ccccc2c2cc(CN3CCN(Cc4ccc(Br)cc4)CC3)ccc21 the results were Cruzain inh Det 0.3% and Cruzain noTriton inconclusive.
Screening CC(C)(C)c1ccc(-c2csc(NC(=O)CN3C(=O)NC4(CCCCC4)C3=O)n2)cc1 returned Cruzain inh Det 1.6% and Cruzain noTriton 7.94µM*.
Screening COc1cc(OC)c(NC(=O)c2cc(C(C)=O)n3ccccc23)cc1Cl returned Cruzain inh Det 1.6% and Cruzain noTriton 4.3%.
Cc1nc(N2C(=O)c3oc4ccccc4c(=O)c3C2c2ccccc2F)sc1C (stereo not given) was read as Cruzain inh Det 0.0% and Cruzain noTriton 2.1%.
C=C[C@H]1CCC=C2C(=O)CCC[C@@H]21 was read as Cruzain inh Det -3.6% and Cruzain noTriton 27.2%.
O=C(Nc1cccc(Cl)c1)Nc1nnc(CSCCOc2ccc(Cl)cc2)s1 was read as Cruzain inh Det -3.8% and Cruzain noTriton inconclusive.
Screening O=C(NCc1ccco1)c1sc2ccccc2c1Cl returned Cruzain inh Det inconclusive and Cruzain noTriton 25.1µM*.
CCN(CC)CCNC(=O)c1ccc(-n2c(-c3ccccc3)cc3c2CCCC3)cc1 was read as Cruzain inh Det -2.7% and Cruzain noTriton -5.4%.
For COc1ccc(-c2cc3ccccc3c(=O)o2)cc1 the results were Cruzain inh Det -0.5% and Cruzain noTriton 22.9%.
O=C(Nc1cccc(F)c1)N1CC2(CCN(C(=O)c3cc(C(F)(F)F)cc(C(F)(F)F)c3)CC2)C1 was read as Cruzain inh Det 5.1% and Cruzain noTriton 1.7%.
For COc1cccc(CN2C(=O)CN(C3CCCCC3)C(=O)C2c2ccc(OC)c(OC)c2)c1 (stereo not given) the results were Cruzain inh Det 3.1% and Cruzain noTriton -12.0%.
COc1ccccc1CNc1nc2ccccc2c2nc(-c3cccnc3)nn12 was read as Cruzain inh Det 0.4% and Cruzain noTriton -2.5%.
Screening CN(C)c1ccc(CNC(=O)CCS(=O)(=O)c2ccc3c(c2)oc(=O)n3C)cc1 returned Cruzain inh Det -1.7% and Cruzain noTriton 7.9%.
`N#CC1(Cc2ccccc2)c2ccccc2C=CN1C(=O)c1ccccc1` (stereo not given) gave Cruzain inh Det -5.1% and Cruzain noTriton -26.8%.
For O=C(NCCc1csc(-c2cccc(F)c2)n1)c1cccs1 the results were Cruzain inh Det -9.4% and Cruzain noTriton 3.9%.
For Cc1ccc([N+](=O)[O-])cc1S(=O)(=O)N(C(=O)c1ccncc1)c1ccc2oc3c(c2c1)CCCC3 the results were Cruzain inh Det -1.6% and Cruzain noTriton 12.6µM*.
For O=C(Cn1cc(S(=O)(=O)c2ccc(Cl)cc2)c(=O)c2ccccc21)Nc1ccc2c(c1)OCO2 the results were Cruzain inh Det -5.2% and Cruzain noTriton -18.6%.
